# Bioassay records as filed in PubChem.
# Most compounds without a hit are left out; they make up all but 27% or so of the library.
# CYP2C19 act = cytochrome P450 2C19 (human) activation; P33261; recombinant CYP2C19, luciferin-H EGE luminescence; hits give high values; 0 = fully inhibited enzyme, 1 = untreated enzyme; activation factor at 5 µM; 96,000 tested, under 10 active;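 active = activation factor of at least 2 at 5 µM in the primary screen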;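 also: 0 = wells with 2.5 mM tranylcypromine and 1 = vehicle-only wells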
# sEH inhibitor = blocks human soluble epoxide hydrolase activity. recombinant human sEH enzymatic activity assay. AID 707. actives 0.34% (n = 91,000). inhibition, % at 2 µM; in the data active = inhibition above about 80%
# CYP2C9 act = CYP2C9 (human) activation; P11712; recombinant CYP2C9, luciferin-H conversion, luminescence; hits give high values; factor 1 = untreated enzyme, 0 = blocked; activation factor at 5 µM; actives 1.4% (n = 96,000); AID 1024;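 active = activation factor of 2 or more for CYP2C9 at a 5 µM dose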;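 also: 0 = sulfaphenazole-blocked wells and 1 = vehicle-only wells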
# Target sequence (P11712 whole entry, looked up): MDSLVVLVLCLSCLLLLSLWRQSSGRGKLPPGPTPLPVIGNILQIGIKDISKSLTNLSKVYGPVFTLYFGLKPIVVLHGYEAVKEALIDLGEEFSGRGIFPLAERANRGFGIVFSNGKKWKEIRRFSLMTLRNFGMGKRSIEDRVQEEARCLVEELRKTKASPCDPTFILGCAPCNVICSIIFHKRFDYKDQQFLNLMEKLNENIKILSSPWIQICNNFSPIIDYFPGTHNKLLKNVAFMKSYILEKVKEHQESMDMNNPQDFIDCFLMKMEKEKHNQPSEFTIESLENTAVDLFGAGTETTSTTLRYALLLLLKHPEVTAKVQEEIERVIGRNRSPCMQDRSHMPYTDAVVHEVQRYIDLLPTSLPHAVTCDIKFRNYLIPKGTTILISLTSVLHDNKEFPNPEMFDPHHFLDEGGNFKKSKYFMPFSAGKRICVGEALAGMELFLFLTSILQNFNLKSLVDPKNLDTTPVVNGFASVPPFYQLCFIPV
# CYP2C19 inhib = human CYP2C19 inhibition; AID 778; CYP2C19 Supersomes, luciferin-H EGE luminescence, 30 min; actives 21% (n = 96,000); inhibition, % at 5 µM;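 active = CYP2C19 inhibition above a set limit at 5 µM in the primary screen, cut at about 50% in these data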;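 also: plate controls were negative control wells for no effect and 2.5 mM tranylcypromine positive control for full effect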
# CYP2C9 inh = blocks human cytochrome P450 2C9 | P11712 | CYP2C9 Supersomes, luciferin-H conversion, luminescence | inhibition, % at 5 µM | actives 20% (n = 96,000);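 active = blocking of liver enzyme CYP2C9 beyond about 50% at 5 µM, limit read from the data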
# sEH activator = soluble epoxide hydrolase (human) activation; purified human sEH enzymatic activity, activator screen; activation, % at 2 µM; actives 0.04% (n = 91,000); in the data active = activation above about 37%
# An asterisk follows results filed as active; . = no result given.
SMILES,CYP2C19 act,sEH inhibitor,CYP2C9 act,CYP2C19 inhib,CYP2C9 inh,sEH activator
Nc1cccc2c1C(=O)N(C(=O)c1cccc(S(=O)(=O)N3CCCCCC3)c1)C2=O,1,-4.1,1,0.0,4.2,7.2
Cc1cc(NC(=O)CN2CCOCC2)n(-c2nc3ccccc3s2)n1,0.9,-11.1,0.6,8.5,39.6,9.0
COC(=O)c1cc(=O)n(CCc2ccccc2)c(=Nc2ccc(F)cc2)s1,1,6.7,0.6,-1.0,39.5,-5.1
Cc1nn(-c2ccccc2)c(Cl)c1C(=O)NCC(=O)O,1.2,1.4,1.1,-17.5,-13.0,1.0
CCN(C(=O)c1cccc(F)c1)c1ccccc1C,0.2,-5.3,0.4,83.0*,61.2*,7.8
COc1cccc(NC(=O)Cc2nnc(SCC(=O)c3ccccc3)n2C)c1,.,50.1,.,.,.,-49.1
Cc1cc(Cl)ccc1OCC(=O)Nc1ccccc1N1CCOCC1,0.1,-5.9,0.1,91.2*,94.5*,10.0
Cc1ccc(-n2c(C)nnc2SCC(=O)Nc2ccccc2)cc1,.,-0.9,.,.,.,0.9
COc1cccc(C2CC(c3ccccc3Cl)Nc3nc(N)nn32)c1 (stereo not given),.,1.8,.,.,.,-1.2
O=C(C1CCN(c2nnc(-n3cccc3)s2)CC1)N1CCN(c2cccc(C(F)(F)F)c2)CC1,0.5,10.7,0.5,52.5*,54.8*,-11.9
Cn1nc(C(F)(F)F)c(C(=O)Nc2ccc(F)cc2F)c1Sc1ccc(C(F)(F)F)cc1,0.3,-0.4,0.7,69.0*,34.0,2.2
Cc1n[nH]c(=O)nc1NCc1ccccc1Cl,1.1,8.0,1.1,-6.5,-13.1,-7.1
Clc1ccc(CN=C2Nc3ccccc3CS2)cc1,0.1,-1.1,0.7,85.7*,32.6,-1.4
COCCn1nnnc1C(c1cccs1)N1CCN(c2cccc(C(F)(F)F)c2)CC1 (stereo not given),0.6,5.0,0.7,36.0,28.5,-3.0
O=C1c2ccccc2C(=O)N1SC1CCCCC1,0.8,-3.1,0.2,24.8,82.3*,2.6
Brc1ccc(-c2nn3c(-c4ccccn4)nnc3s2)o1,0.6,3.4,0.9,43.2,11.5,-2.9
CN(C)c1ccc(C2C3C(=O)N(c4ccc(C(=O)O)cc4)C(=O)C3ON2c2ccccc2)cc1 (stereo not given),1,.,0.9,0.7,10.6,.
O=C(C1CC1)N1CCc2cc(Br)cc(S(=O)(=O)N3CCOCC3)c21,0.6,5.3,0.3,35.1,71.9*,-3.9
O=C(C1CC1)N1CCc2cc(Br)cc(S(=O)(=O)NCCN3CCOCC3)c21,0.9,.,0.8,8.0,22.5,.
CCOC(=O)c1nnn(-c2nonc2N)c1CS(=O)(=O)c1ccccc1,0.4,-0.8,0.6,63.0*,36.8,2.5
O=C(Nc1ccc2c(c1)OCO2)C1CCN(Cc2cnn(-c3ccccc3)c2-n2cccc2)CC1,0.8,65.8,0.3,21.1,69.4*,-66.1
CSc1ccccc1NC(=O)CCn1c(=O)sc2ccccc21,0.5,1.5,1,51.5*,3.5,1.3
COc1ccc(S(=O)(=O)N2Cc3ccccc3CC2C(=O)Nc2nccs2)cc1OC (stereo not given),0.1,5.9,0.3,86.4*,69.0*,-5.8
O=C(O)c1ccc(CSc2nnc(-c3ccncc3)n2CC2CCCO2)cc1 (stereo not given),0.7,-0.2,0.7,27.0,30.7,-0.9
Cc1ccc(S(=O)(=O)N2CCN(C(=O)N3CCOCC3)C2C(C)C)cc1 (stereo not given),1,0.3,1,2.1,3.4,-0.2
SMILES,CYP2C19 act,sEH inhibitor,CYP2C9 act,CYP2C19 inhib,CYP2C9 inh,sEH activator
CCc1cccc(NC(=O)c2ccc(Br)o2)c1,0.3,21.8,0.8,69.7*,17.9,-23.2
CCOC(=O)Cc1csc(SC(C)C(=O)Nc2ccc(NC(C)=O)cc2)n1 (stereo not given),0.3,-13.4,0.1,68.5*,90.7*,12.7
Cn1c(=O)n(CCOc2ccc(Cl)cc2Cl)c2ccccc21,0.8,11.9,0.9,17.7,12.8,-10.7
COc1ccc(C)cc1N(CC(=O)Nc1cccc(N(C)S(C)(=O)=O)c1)S(C)(=O)=O,0.8,6.4,0.7,19.9,30.1,-3.8
C=CCN(c1ccc(C(=O)NCCc2ccccc2)cc1)S(C)(=O)=O,0.9,-1.1,1.1,10.5,-9.6,4.3
O=c1c2c(nc3c(-c4cccc5ccccc45)c[nH]n13)CCC2,0.9,-5.7,0.3,7.2,69.3*,6.4
CCN(CC)S(=O)(=O)c1cccc(-c2nnc(SCc3ncc(-c4ccccc4)o3)n2C)c1,0.6,1.3,0.5,37.8,50.6*,-1.7
CCC(c1nnnn1CCc1ccccc1)N(Cc1ccco1)Cc1cc2c(C)ccc(C)c2[nH]c1=O (stereo not given),0.1,-1.5,0.1,93.4*,93.5*,-1.0
